# Compounds with a hit are over-represented: about 0.78% of the library has one in this group of screens.
# APE1 inh-1 = inhibitors of human APE1 endonuclease; recombinant APE1, TAMRA/BHQ-2 abasic DNA cleavage fluorescence; AID 2517; Potency, µM (highest dose often 65.8 µM), inactives show at the highest dose activity change, negative = inhibition, hits mostly inhibitors; P27695; actives 0.35% (n = 350,000);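 note: plate controls were vehicle for no effect and reference inhibitor for full effect; nearly all actives have a fitted effect of over 55% in size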
# Target sequence (P27695 whole entry, looked up): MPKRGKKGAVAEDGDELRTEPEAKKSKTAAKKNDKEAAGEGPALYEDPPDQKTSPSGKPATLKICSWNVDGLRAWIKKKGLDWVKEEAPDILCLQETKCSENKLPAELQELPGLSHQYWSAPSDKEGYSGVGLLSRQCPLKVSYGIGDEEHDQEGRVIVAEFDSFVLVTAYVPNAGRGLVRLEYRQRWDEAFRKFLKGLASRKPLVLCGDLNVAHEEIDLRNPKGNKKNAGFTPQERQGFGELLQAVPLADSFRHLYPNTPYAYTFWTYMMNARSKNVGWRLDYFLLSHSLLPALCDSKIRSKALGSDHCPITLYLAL
#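 Step 1: APE1 (0.75 nM) with compound, 15 min RT. Step 2: add 50 nM fluorophore/quencher THF duplex. Step 3: three fluorescence reads 60 s apart (525/598 nm); read 3 minus read 1 = reaction progress.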
# L3MBTL1 block = blocks human L3MBTL1; Potency, µM (top dose mostly 57.1 µM), without a hit: at the top dose activity, negative = inhibition, usual class: inhibitors; AlphaScreen L3MBTL1–H3K9me1 peptide binding; Q9Y468; actives 0.66% (n = 230,000); note: nearly all actives have a fitted effect of over 60% in size
#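 AlphaScreen proximity signal between nickel-chelate acceptor and streptavidin donor beads (final 10 ug/mL) reports binding of 50 nM L3MBTL1 to 75 nM biotin-H3 K9me1 peptide; complex incubated with compounds 30 min at room temperature; cefsulodin titration as control.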
# RECQ1 inh = RECQ1 (human) helicase inhibition; P46063; AID 2549; actives 0.54% (n = 240,000); Potency, µM (top dose mostly 57.3 µM), for inactives: top-dose activity, negative = inhibition, most hits filed as inhibitors; RECQ1 DNA unwinding, red fluorescence kinetic read;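 note: plate controls were vehicle for no effect and no enzyme for full effect; nearly all actives have a fitted effect of over 30% in size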
#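 50 nM RECQ1T1 preincubated 15 min with compound in Tris pH 8.0 buffer with MgCl2, DTT, Tween-20 and 2.5 ug/ml poly(dI-dC); started with 200 nM TAMRA/BHQ-2 forked duplex and 2 mM ATP. Unwinding read as fluorescence (525/598 nm), two reads 2 h apart.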
# BLM inh = Bloom syndrome helicase (human) inhibition; P54132; recombinant BLM DNA unwinding, fluorescence dequenching; Potency, µM (highest dose often 56.1 µM), for the others: at the top dose activity change, negative = inhibition, usual class: inhibitors; actives 0.2% (n = 350,000);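 note: plate controls were vehicle for no effect and no enzyme for full effect; nearly all actives have a fitted effect of over 35% in size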
# DNA dye displace = counter-screen for APE1 inhibitors: DNA dye displacement. shares compounds with APE1 inh-1. DNA fluorescent dye displacement counterscreen, fluorescence. Potency, µM (highest dose often 28.5 µM), without a hit: at the top dose activity change, negative = inhibition, hits mostly inhibitors. actives 7% (n = 480). AID 2564;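 note: loss of thiazole orange fluorescence as the dye is displaced from duplex DNA; 0% = ThO with dsDNA and no compound and -100% = ThO without dsDNA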
# Endo IV inh = Endo IV (E. coli) inhibition counter-screen; shares compounds with APE1 inh-1; E. coli Endo IV, fluorogenic AP-site DNA cleavage; Potency, µM (highest dose often 27.1 µM), without a hit: at the top dose activity change, negative = inhibition, usual class: inhibitors; actives 4% (n = 560); AID 2565;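 note: plate controls were uninhibited enzyme wells for no effect and no enzyme buffer wells for full effect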
# APE1 inh-2 = confirmation of inhibitors of human APE1 endonuclease; AID 2572; actives 44% (n = 750); Potency, µM (highest dose often 57.1 µM), for inactives: at the highest dose activity change, negative = inhibition, usual class: inhibitors; shares compounds with APE1 inh-1; purified APE1, fluorogenic abasic-site DNA cleavage; note: nearly all actives have a fitted effect of over 30% in size
# APE1 FP = APE1 (human) DNA binding inhibition, fluorescence polarization; shares compounds with APE1 inh-1; Potency, µM (highest dose often 28.5 µM), without a hit: at the highest dose activity, negative = inhibition, usual class: inhibitors; APE1 binding to TAMRA-labelled double-stranded DNA, fluorescence polarization displacement; actives 7% (n = 480)
# Active calls of the source: *; i = inactive; ? = inconclusive; / = not tested or not shown; [ ] = another dose, or the depositor's remark. Calls come from the whole dose curve; as a rule, active = well fitted curve in the direction sought with a large enough effect; inconclusive = small, poorly fitted or top-dose-only effect, or another doubt; inactive = no such curve, though single readings can be large; an effect the other way counts as inactive or inconclusive. Unless noted, % is set by controls: 0 for no effect and ±100 for the full control effect; potency is the fitted concentration of half-maximal effect.
SMILES,APE1 inh-1,L3MBTL1 block,RECQ1 inh,BLM inh,DNA dye displace,Endo IV inh,APE1 inh-2,APE1 FP
CN1CCN(c2ncc3nc(-c4cccc(C#N)c4)c(=O)n(CCc4ccccc4)c3n2)CC1,-1%,/,-1%,-2%,/,/,/,/
CC1CC(=O)c2c(cc3c(-c4c(O)cc(O)c5c(O)c6c(cc45)OC(C)CC6=O)c(O)cc(O)c3c2O)O1 (configuration not stated),?,0.63µM*,18µM*,-21%,4.5µM*,?,?,-12%
COc1ccc2c(c1)c(=O)oc1cc(OCC(=O)NC3CC3)ccc12,?,8%[11.4 µM],i,-5%,/,/,/,/
Cn1c(=O)c2c(ncn2CC(=O)N/N=C/c2c[nH]c3ccccc23)n(C)c1=O,8%,-11%,-6%,-4%,/,/,?,/
CC1=N/C(=C/c2ccco2)C(=O)O1,25µM*,/,?,2%,-6%,9%,35µM*,-19%
COc1ccc(C(=O)OCC(=O)N2CCc3ccccc3C2)cc1OC,26%,2%,/,/,/,/,/,/
Cc1ccc(-c2cn(C[C@H]3CC[C@@H]([C@@H]4CC[C@H](Cn5cc(-c6ccc(C)cc6)nn5)O4)O3)nn2)cc1,-2%,48%,/,-4%,/,/,/,/
CC(=O)c1c(COC(=O)c2cccc(C)c2)nc2ccccc2[n+]1[O-],-7%,-26%,2%,-7%,/,/,/,/
N#C/C(=C/c1cccn1-c1cccc(C(=O)O)c1)c1ccc(F)cc1,25µM*,?,-1%,-14%,7%,12%,?,-23%
O=C(OCC(=O)N1CCCCCC1)c1ccc(Cl)c(S(=O)(=O)N2CCCC2)c1,?,-24%,-18%,-7%,17%,8%,?,-5%
CC[C@@]1([C@@H]2O[C@@H]([C@H]3O[C@@](O)(CO)[C@H](C)C[C@@H]3C)C[C@@H]2C)CC[C@H]([C@]2(C)CC[C@]3(C[C@H](O)[C@@H](C)[C@@H]([C@@H](C)[C@@H](OC)[C@H](C)C(=O)O)O3)O2)O1 (stereo in doubt),-2%,/,/,/,/,/,/,/
O=C(CSc1nnc(-c2ccc(F)cc2)o1)N1CCCc2ccccc21,/,/,/,-3%,/,/,/,/

# Screens as filed in PubChem BioAssay.
